In the library only some 15% were active in any assay of this set; here they are far more common.
HCMV inh: qHTS Assay for inhibitors of the human cytomegalovirus (HCMV); HFF cells, HCMV-luciferase reporter, 72 h; hits give low values; activity change, negative = inhibition, % at 57.5 µM; actives 4.5% (n = 410,000); in the data active = activity change below about -60%; inconclusive = no clear call, values can overlap the other calls; inactive = above about -39%
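HFF cells seeded 16 h at 37C, treated with compounds, infected with luciferase-reporter HCMV at MOI 1 PFU/cell; luciferase read at 72 h post infection, normalized to buffer-only and Salinomycin controls.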
Pf growth 48h: Primary qHTS for delayed death inhibitors of the malarial parasite plastid, 48 hour incubation. actives 5.9% (n = 310,000). Potency, µM (doses to about 28.7 µM), most hits filed as inhibitors. P. falciparum luciferase growth in erythrocytes, 48 h
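In quantitative HTS format, infected erythrocytes bearing luciferase-reporter parasites were treated for a single generation at 37 C. Luminescence after adding detection reagent served as the growth measure.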
HCV inhibitor: qHTS Assay for Inhibitors of Hepatitis C Virus (HCV) | actives 3.4% (n = 340,000) | Huh7.5.1 HCVcc-Cre infection, luciferase reporter, 44 h | Potency, µM (doses to about 41.8 µM), most hits filed as inhibitors | AID 651820, 2012
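Reporter virus HCVcc-Cre (~0.5 moi) infects cells exposed to compound; seeding density 1,000 cells/well with 4 h settling beforehand. Luminescence, 15 sec read, taken 44 h post-infection following a 15 min RT substrate incubation.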
SARS PLP yeast: qHTS of Yeast-based Assay for SARS-CoV PLP; Potency, µM (doses to about 32.9 µM), usual class: activators; actives 0.19% (n = 330,000); S. cerevisiae expressing SARS-CoV PLpro, growth rescue; AID 485353, 2010; calls by dose curve; also: nearly all actives have a fitted effect of over 55% in size
Pf growth 96h: Primary qHTS for delayed death inhibitors of the malarial parasite plastid, 96 hour incubation; P. falciparum luciferase reporter growth, 96 h; Potency, µM (highest dose often 28.7 µM), most hits filed as inhibitors; actives 6.9% (n = 320,000); AID 504834, 2011
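Readout is luminescence from an integrated firefly luciferase in P. falciparum. Red cells, 2% hematocrit and 0.05% parasitemia final, were cultured with compound through two parasite generations (96 hours) at 37 C, 5% CO2.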
Sm TGR block: qHTS Assay for the Inhibitors of Schistosoma Mansoni Peroxiredoxins; Potency, µM (titrated, usually from 114 µM), actives largely listed as inhibitors; Schistosoma mansoni thioredoxin glutathione reductase (TGR), Q962Y6; actives 3% (n = 360,000); purified TGR, DTNB reduction, TNB absorbance 405 nm; also: nearly all actives have a fitted effect of over 60% in size
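First, TGR (20 nM dispensed) and NADPH were mixed with compound. Second, a 15 min room-temperature incubation followed. Third, further NADPH and then DTNB were added to start the reaction. Finally, TNB absorbance was monitored kinetically.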
Hits are given with their value; - = inactive; ? = inconclusive; . = no result given. Unless noted, calls follow the shape of the dose curve; as a rule, active = well fitted curve in the direction sought with a large enough effect; inconclusive = small, poorly fitted or top-dose-only effect, or another doubt; inactive = no such curve, though single readings can be large; an effect the other way counts as inactive or inconclusive.

SMILES | HCMV inh | Pf growth 48h | HCV inhibitor | SARS PLP yeast | Pf growth 96h | Sm TGR block
CCN(Cc1ccc(O)cc1)CC1CCCN(CCc2cccc(F)c2)C1 (stereo not given) | - | 2.3µM | 8.9µM | - | 12µM | ?
Cc1cccc(CNC(=O)Cn2c(-c3cccs3)cc3ccccc32)c1 | - | . | . | . | . | -
COc1cc2cc(CN(CCc3cccc(C)c3)C(=S)NCCCN3CCOCC3)c(=O)[nH]c2cc1OC | -82 | ? | ? | - | - | -
O=C1C=CC(O)(c2cc(=O)c3c(O)cc(O)cc3o2)C=C1 | -96 | 9.3µM | ? | - | 15µM | 35µM
CCOc1ccc(NC(=O)NNC(=O)C(C)Oc2ccccc2OC)cc1 (stereo not given) | ? | - | - | - | - | -
O=C(CCn1ccc2ccccc21)Nc1ccc(N2CCOCC2)cc1 | - | 13.1µM | - | - | ? | -
CCc1cc(C(=O)N/N=C/c2ccc(O)cc2)c2ccccc2n1 | - | - | ? | - | - | -
Cc1nn(-c2ccccc2)c2sc(C(=O)NC3CCCCC3)cc12 | - | ? | 2.5µM | - | - | -
N#CC(C(=O)Nc1ccc(Cl)c(Cl)c1)=C1Nc2ccccc2N1 | - | - | - | - | 2.6µM | -
Cc1ccc(S(=O)(=O)n2cnc3cc([N+](=O)[O-])ccc32)c(C)c1C | - | - | - | - | - | -
CN(CC1COc2ccccc2O1)C(=O)CCNS(=O)(=O)c1ccc(F)c(Cl)c1 (stereo not given) | - | . | . | . | . | .
COc1cccc2c1Oc1ncccc1N(C(=O)CCC(=O)NCc1ccccc1F)C2 | ? | - | - | - | 12µM | -
CCOc1ccc(CCNC(=O)c2cccc(S(=O)(=O)N3CCCC3)c2)cc1OCC | - | 11.7µM | ? | - | ? | -
CC(NC(=O)c1ccc2c(c1)N(Cc1ccc(Cl)cc1)C(=O)c1ccccc1S2=O)c1ccccc1 (stereo not given) | - | . | . | . | . | -
NNC(=O)CN1C(c2ccccc2Br)=Nc2ccc(Br)cc2C1c1ccccc1 (stereo not given) | - | ? | - | - | ? | -
COc1ccc(N2C(=O)CC(NC3CCCCNC3=O)C2=O)cc1 (stereo not given) | - | - | - | - | ? | 20µM
CC(C)(C)NC(=O)C(c1ccccn1)N(C(=O)C1CSC(=O)C1)c1ccc(F)cc1 (stereo not given) | - | - | - | - | ? | -
CN1CCN(C(=O)c2ccc3c(c2)N(Cc2ccccc2)CCS3)CC1 | . | - | - | - | - | -
CN(C)CCN1CCN(C2CN(C3CCCC3)S(=O)(=O)C2)CC1 (stereo not given) | - | . | . | . | . | .
COc1ccc(C(=O)c2sc(Nc3cc(Cl)ccc3C)nc2N)cc1OC | - | . | . | . | . | -
O=C(Cc1ccccc1)NC1CC(=O)N(c2ccc3c(c2)OCCO3)C1 (stereo not given) | - | . | . | . | . | -
CC1CCN(CCCCOc2ccc(C(C)(C)C)cc2)CC1 | ? | - | ? | - | ? | ?
OCC1(CCc2ccccc2)CCN(C/C=C/c2ccccc2)CC1 | - | ? | - | - | - | -
Cc1ccc(C(=O)NCC(=O)OCc2nc3ccsc3c(=O)[nH]2)cc1C | - | . | . | . | . | .
Cc1nn(C)c(C(=O)Nc2ccc(S(=O)(=O)NC34CC5CC(CC(C5)C3)C4)cc2)c1Br | . | ? | 10µM | - | - | -
SMILES | HCMV inh | Pf growth 48h | HCV inhibitor | SARS PLP yeast | Pf growth 96h | Sm TGR block
COc1ccc(CNC(=O)CCC(=O)Nc2ccc(Cl)cc2)cc1 | - | - | - | - | - | -
CCN1/C(=C/c2ccc3cc(C)ccc3[n+]2CC)Sc2ccccc21 | -102 | 0.59µM | 1.6µM | - | - | -
Cc1cccc(C)c1NC(=O)NC1(C(=O)NCCCN2CCOCC2)CCCCC1 | - | - | - | - | - | -
c1ccc(-c2cc3c(N4CCCCC4)ncnc3s2)cc1 | ? | - | ? | - | - | -
CCOc1cc2c(cc1OCC)CN(C(=O)c1cccc(S(=O)(=O)N3CCCC3)c1)CC2 | - | ? | 8.91µM | - | 10.4µM | -
CN(c1cccc(NC(=O)c2ccc(C(C)(C)C)cc2)c1)S(C)(=O)=O | -81.8 | - | ? | - | - | -
CCOC(=O)c1cnc2c(N=Nc3ccccc3)c(N)nn2c1N | - | - | - | - | - | -
S=c1[nH]nc(CSCCOc2ccc(Cl)cc2Cl)o1 | - | - | - | - | - | -
COc1ccc(-c2c(-c3cc(OC)c(OC)c(OC)c3)noc2C)cn1 | . | - | - | - | ? | -
COC(=O)N1C(=O)[C@@](Cc2ccccc2)(c2ccccc2)N1C(=O)OC | - | - | - | - | ? | 3.5µM
COc1ccc(C2=Nc3ccc(Br)cc3C(c3ccccc3)N2CC(=O)NN)cc1 (stereo not given) | - | 13.1µM | - | - | - | -
O=C(c1cccc(F)c1)N1CCN(S(=O)(=O)Cc2ccccc2)CC1 | ? | 2.9µM | - | - | - | -
CC(C(=O)Nc1ccccc1-c1ccccc1)N1CCN(Cc2ccccc2)CC1 (stereo not given) | - | 13.1µM | - | - | ? | -
Cc1ccc(-c2nc3cc(C)c(Br)c(C)n3c2CC(C)(C)C)cc1 | - | . | . | . | . | .
CC1CCN(S(=O)(=O)c2ccc3c(c2)CCN3C(=O)Nc2ccc(Br)cc2F)CC1 | - | . | . | . | . | -
CCCOc1ccc(NC(=O)CC2C(=O)N(c3cccc(OC)c3)C(=O)N2CCc2ccncc2)cc1 (stereo not given) | - | . | . | . | . | -
CCOCCCn1c(SCC(=O)Nc2cccc(S(=O)(=O)NC3=NCCCCC3)c2)nc2ccccc2c1=O | - | 6.57µM | - | - | - | -
CSc1nc(N)nc(SCC(=O)Nc2ccc(Cl)cc2)c1C#N | - | - | ? | - | - | -
COc1cc(/C=N\Nc2nc(-c3ccc(C)cc3)c(NC(C)=O)s2)ccc1O | - | 10µM | - | - | 5.9µM | -
CCOC(=O)c1ccc(NC(=O)N2CCOc3ccccc32)cc1 | - | . | . | . | . | -
N=c1c(C(=O)NCC2CCCO2)cc2c(=O)n3ccccc3nc2n1Cc1ccc(Cl)cc1 (stereo not given) | -83 | 10µM | ? | - | ? | -
O=C1NC(=S)N/C1=C\C=C\c1ccccc1 | - | - | - | - | - | -
CC(C)(C)c1ccccc1OCC(=O)NCc1ccccc1 | - | - | ? | - | - | -
CCOC(=O)c1ccc(Cn2cnc3ccccc3c2=O)cc1 | - | - | - | - | 13µM | -

Screens as filed in PubChem.
